This passage reports inhibition results from PubChem BioAssay.

For assay [1], the system named is Botulinum neurotoxin type F light chain protease (Clostridium botulinum). The experiment in a line: Botulinum neurotoxin type F light chain protease inhibition, multiplex microsphere flow cytometry, validation set (AID 588459). Conditions: multiplex microsphere protease substrate cleavage assay, at 10 µM, stronger effect = higher value.
Assay [2] has as its target Botulinum neurotoxin type A (Clostridium botulinum) (UniProt P0DPI0). The experiment in a line: BoNT/A light chain protease inhibitors, biochemical, multiplex microsphere flow cytometry, validation set (AID 588460). As to conditions: at 10 µM, stronger effect = higher value.
Assay [3] addresses Lethal factor (Bacillus anthracis) (UniProt P15917). The experiment in a line: Lethal factor protease inhibitors, Bacillus anthracis, multiplex microsphere cleavage assay, validation set (AID 588461). Conditions: flow cytometry, at 10 µM, stronger effect = higher value. (In general: A flow cytometer gives signals particle by particle.)

Values without a mark were called inactive. The rule behind the calls is not given here.

Broadly, the inhibition is the change of the read-out against control, counted positive when it falls. Turning to `Cn1c(=O)c2[nH]cnc2n(C)c1=O`, the inhibition in assay [1] is 2.7%; in assay [2], -2%.
On to `O=C(CNC(=O)OCc1ccccc1)Oc1cc2oc(=O)cc(-c3ccccc3)c2cc1Cl`, for which the inhibition was 2.7% in assay [1], 0.9% in assay [2] and 11.5% in assay [3].
The matching figures for `S=C(NCCOCCOCCNC(=S)Nc1ccccc1)Nc1ccccc1`: 1.9%, 2% and -3.8%.
With `OCC1CCN(Cc2cn(Cc3ccccc3)nc2-c2cc3ccccc3o2)CC1`, the inhibition in assay [1] is -0.4%; in assay [2] it was -0.7%; in assay [3], -0.9%.
The corresponding values for `O=C(O)c1cnccn1` are -5.5%, -1.6% and -1.5%.
`C#C[C@]1(O)CC[C@H]2[C@@H]3CCC4=CC(=O)CC[C@@H]4[C@H]3CC[C@@]21CC`: the inhibition in assay [1] was -0.6%; in assay [2], -1.3%.
For the compound `Cc1ccc2c(CC(=O)O)coc2c1`, the inhibition in assay [1] was -2.9%; in assay [2], -1.3%; in assay [3], -1.1%.
The corresponding values for `CCN(CC)CCOC(=O)C1(C2CCCCC2)CCCCC1` are 1.9%, 1% and -2.4%.
The matching figures for `CCOC(=O)C1=C2c3ccc4ccccc4c3CC(C)(C)N2C(=O)C1=O`: 2.7%, 1.7% and -4.6%.
On to `NC(N)=NC(N)=NCCc1ccccc1`, for which the inhibition in assay [1] is -1%; in assay [2], -0.8%.
As for `O=c1c(C(c2ccccc2)c2c(O)sc3ccccc3c2=O)c(O)sc2ccccc12`, the inhibition was -0.8% in assay [1], 1.7% in assay [2] and 2.4% in assay [3].
With `c1ccc(Nc2ccccn2)nc1`, the figures for the inhibition in assay [1], in assay [2] and in assay [3] were 2.3%, -2.1% and -4.7%, respectively.
The matching figures for `CCc1ccc(CN(C)Cc2nc(Cc3ccccc3)no2)nc1`: 1.4%, 0.5% and 1.2%.
The matching figures for `CCC(C)NCCOCCOc1ccc(Cl)c2ccccc12` (configuration not stated): -2.3%, 1.8% and -6.5%.
Consider `CC(=O)Nc1ccccc1O`, for which the inhibition in assay [1] was 1.5%; in assay [2], -1.1%; in assay [3] it was -1.7%.
For the compound `CC1(C)CC(=O)C(C(=O)CCCCC(=O)C2C(=O)CC(C)(C)CC2=O)C(=O)C1`, the results for the inhibition in assay [1], in assay [2] and in assay [3] were 1.2%, 0.8% and -5.7%, respectively.
In the case of `O=C(OCC1CCCN2CCCCC12)c1ccc2c(c1)OCO2` (configuration not stated), the inhibition in assay [1] was -1.9%; in assay [2], -1.6%; in assay [3], -6.7%.
The matching figures for `CC12CCC(C(=O)N(CCC#N)CCC#N)(CC1=O)C2(C)C` (configuration not stated): 2.1%, -1.2% and 1.5%.
The corresponding values for `CC(=O)Nc1ccccc1C(=O)C(=O)Nc1ccccc1` are 2.1%, 0.9% and -1.5%.
The corresponding values for `Cn1c(Oc2ccc3c(c2)OCO3)nc2c1c(=O)n(Cc1ccccc1)c(=O)n2C` are 1.4%, -0.3% and -0.5%.
Turning to `COc1cc(C2Nc3ccccc3C(=O)N2c2ccccc2)ccc1O` (configuration not stated), the inhibition is 0.9% in assay [1], 0% in assay [2] and -4.4% in assay [3].
The matching figures for `CC(C)(C)C(=O)NC(=S)Nc1sc2c(c1C(N)=O)CCC2`: 0.8%, 0.4% and -1.2%.
The matching figures for `Nc1nnc(CSCc2ccc(Cl)cc2Cl)s1`: 0.7%, -0.6% and 6.8%.
On to `COc1ccc(C(=O)NCC2OCCc3ccccc32)cc1` (configuration not stated), for which the inhibition is -0.4% in assay [1], -0.3% in assay [2] and -8.6% in assay [3].
The matching figures for `COc1ccc(S(=O)(=O)NC(Cc2cnc[nH]2)C(=O)O)cc1` (configuration not stated): 2.4%, -0.6% and -0.5%.
In the case of `CC(=O)OCC(=O)[C@@]12OC(C)(C)O[C@@H]1C[C@H]1[C@@H]3C[C@H](F)C4=CC(=O)C=C[C@]4(C)[C@@]3(F)[C@@H](O)C[C@@]12C`, the inhibition in assay [1] is -3.5%; in assay [2], -1.4%.
Turning to `COc1ccc(Cc2noc(CN(C)CCN3CCc4ccccc4C3)n2)cc1OC`, the inhibition is -1.9% in assay [1], -0.3% in assay [2] and -7.4% in assay [3].
Consider `Cc1cc(-c2nn(-c3ccccc3F)cc2CN2CCC(O)CC2)c(C)s1`, for which the inhibition in assay [1] was -1.7%; in assay [2] it was 0.2%; in assay [3] it was -1.4%.
`CC(N=C(NC#N)Nc1ccncc1)C(C)(C)C` (configuration not stated): the inhibition in assay [1] was 0.4%; in assay [2] it was 2.3%.
The matching figures for `CN1CCN2c3ccccc3Cc3ccccc3C2C1` (configuration not stated): 0.3% and 0.5%.
For `Cc1cccc(-c2ncc(CN3CCN(CC(C)C)C(CCO)C3)cn2)c1` (configuration not stated), the inhibition in assay [1] was 2.6%; in assay [2] it was 0.9%; in assay [3], 0.4%.
